In the library only some 9% were active in any assay of this set; here they are far more common.
ALDH1A1 block = qHTS Assay for Inhibitors of Aldehyde Dehydrogenase 1 (ALDH1A1); Purified ALDH1A1, NADH fluorescence, propionaldehyde substrate; 220,000 compounds, 7.3% hits; Aldehyde dehydrogenase 1A1 (Homo sapiens), P00352; Potency, µM (titrated, usually from 75.3 µM), most hits filed as inhibitors
Target sequence (P00352 whole entry, looked up): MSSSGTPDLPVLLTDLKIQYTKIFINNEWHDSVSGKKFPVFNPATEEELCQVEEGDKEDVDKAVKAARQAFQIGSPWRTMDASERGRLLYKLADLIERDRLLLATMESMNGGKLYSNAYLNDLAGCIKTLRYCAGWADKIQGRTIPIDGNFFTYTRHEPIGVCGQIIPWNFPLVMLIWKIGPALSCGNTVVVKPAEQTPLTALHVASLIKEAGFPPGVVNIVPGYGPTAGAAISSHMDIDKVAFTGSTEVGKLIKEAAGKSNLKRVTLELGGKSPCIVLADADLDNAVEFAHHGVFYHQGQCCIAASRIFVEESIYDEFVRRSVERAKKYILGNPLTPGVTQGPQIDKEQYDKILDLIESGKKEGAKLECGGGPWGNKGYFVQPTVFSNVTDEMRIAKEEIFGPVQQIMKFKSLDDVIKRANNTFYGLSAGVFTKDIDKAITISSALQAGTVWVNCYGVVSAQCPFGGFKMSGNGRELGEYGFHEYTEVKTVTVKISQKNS
IMPase Li cell = qHTS Assay for Identifying the Cell-Membrane Permeable IMPase Inhibitors: Potentiation with Lithium; CHO-M1 cells, IP1 TR-FRET (IP-One), carbachol + lithium; Potency, µM (top dose mostly 59.4 µM), hits mostly inhibitors; 210,000 compounds, 0.35% hits; AID 1457, 2008; active = well fitted curve in the direction sought with a large enough effect; inconclusive = small, poorly fitted or top-dose-only effect, or another doubt; inactive = no such curve, though single readings can be large; an effect the other way counts as inactive or inconclusive;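 also: IP1 builds up when IMPase is blocked and the TR-FRET signal falls; nearly all actives have a fitted effect of over 50% in size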
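CHO-M1, 2000 cells/well, 16–30 h culture; cpd + low Li+, 30 min 37C; lysis with d2-IP1/Eu-anti-IP1 Ab, 10 min RT; TR-FRET 665/620 ratio and 620 channel; AC50 via Hill.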
LMNA splice mod = qHTS Assay for Modulators of Lamin A Splicing; 200,000 compounds, 0.01% hits; Potency, µM (series often up to 46.1 µM), hits mostly inhibitors; AID 1487, 2009; HeLa LMNA splicing GFP/RFP minigene ratio, 48 h; active = well fitted inhibition curve with a large enough effect in the signal ratio, with a control signal flat, not every such curve was filed as active; inconclusive = small, poorly fitted or top-dose-only effect, or effect the other way, or a change in a side signal; the % refers to the signal ratio
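S3 HeLa cells stably expressing lamin A-EGFP splicing minigene plus DsRed2, 600 cells/well, 48 h compound exposure at 37C. Laser-scanning cytometry; analysed as GFP (500-530 nm)/RFP (575-640 nm) total intensity ratio; 0.5% DMSO vehicle.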
KinaseGlo FLuc = Counterscreen for Luciferase (Kinase-Glo TM) Inhibition | Luciferin 4-monooxygenase (Photuris pensylvanica), Q27757 | Kinase-Glo luciferase, ATP luminescence, 8 min | Potency, µM (doses to about 38.3 µM), actives largely listed as inhibitors | 200,000 compounds, 0.28% hits | AID 1379, 2008; active = well fitted curve in the direction sought with a large enough effect; inconclusive = small, poorly fitted or top-dose-only effect, or another doubt; inactive = no such curve, though single readings can be large; an effect the other way counts as inactive or inconclusive; also: nearly all actives have a fitted effect of over 60% in size
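Compounds were added to a substrate mix at pH 7.2 (50 mM imidazole, 10 uM ATP, within the enzyme's linear range), followed by Kinase-Glo detection reagent; luminescence was measured after 8 minutes at ambient temperature.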
HPGD inh = qHTS Assay for Inhibitors of HPGD (15-Hydroxyprostaglandin Dehydrogenase). 150,000 compounds, 4.3% hits. Potency, µM, most hits filed as inhibitors. purified HPGD, NADH fluorescence kinetic, PGE2 substrate. AID 894, 2007. 15-hydroxyprostaglandin dehydrogenase [NAD(+)] (Homo sapiens), P15428
Target sequence (P15428 whole entry, looked up): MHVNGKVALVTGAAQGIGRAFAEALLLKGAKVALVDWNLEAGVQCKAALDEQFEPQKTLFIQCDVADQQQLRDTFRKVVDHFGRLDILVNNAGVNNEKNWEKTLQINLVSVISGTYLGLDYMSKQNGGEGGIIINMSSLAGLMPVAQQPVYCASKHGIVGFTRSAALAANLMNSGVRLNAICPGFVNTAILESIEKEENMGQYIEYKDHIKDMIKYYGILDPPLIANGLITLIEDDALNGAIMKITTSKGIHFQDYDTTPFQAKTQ
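NADH formation kinetics: reaction with 30 uM PGE2 and 1 mM NAD+ (final), 20 nM enzyme, Tris-HCl pH 8 with Tween 20, after 15 min compound preincubation at room temperature. Fluorescence change, last versus first of five reads.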
Of the large screens only hits and unclear results are named; the others gave an inactive call; ! = not active in a repeat. Unless noted, calls follow the shape of the dose curve; as a rule, active = well fitted inhibition curve with a large enough effect (not every such curve was filed as active); inconclusive = small, poorly fitted or top-dose-only effect, or another doubt; inactive = no such curve, though single readings can be large or run the other way.

CC1C/C(=C/c2ccco2)C(=O)/C(=C/c2ccco2)C1 (stereo not given)	ALDH1A1 block 14µM, LMNA splice mod inconclusive
CC(C)CC1NC(=O)N(Cc2cc(=O)n3ccsc3n2)C1=O (stereo not given)	none (no result: HPGD inh)
CCOc1ccc(/C=C/C(=O)c2cccs2)cc1	ALDH1A1 block inconclusive, KinaseGlo FLuc 14.1µM, HPGD inh inconclusive (no result: LMNA splice mod)
Nc1ccc(N2CCCCC2)cc1N1CCCCC1	ALDH1A1 block 4µM, LMNA splice mod inconclusive
Cc1nn(-c2ccccc2)c(Cl)c1C(=O)Nc1nnc(C2CCCCC2)s1	ALDH1A1 block 3.98µM, LMNA splice mod inconclusive
CCOc1ccc(N/C(=C(/C(Cl)=C(Cl)Cl)[N+](=O)[O-])n2cncn2)cc1	ALDH1A1 block inconclusive, HPGD inh inconclusive
Cc1ccc2c(CN3CCN(Cc4ccc5c(c4)OCO5)CC3)cc(=O)oc2c1C	ALDH1A1 block 25.1µM
CCc1nn2cc(C(=O)c3cc(C)ccc3O)cnc2c1-c1ccc(F)cc1	ALDH1A1 block inconclusive, LMNA splice mod inconclusive, HPGD inh 15.8µM
Cc1ccc(Cn2ccn(Cc3ccccc3F)c(=O)c2=O)cc1	none (no result: ALDH1A1 block, IMPase Li cell, KinaseGlo FLuc, HPGD inh)
CC1(C)CC(=O)C(C=NC2CCCCC2)=C(O)C1	none
O=C(c1ccc(=O)oc1)N1CCCc2ccccc21	ALDH1A1 block 10µM, HPGD inh inconclusive
O=C1CCCC=C1[C@@H](O)CCOC(c1ccccc1)(c1ccccc1)c1ccccc1	none (no result: LMNA splice mod)
CC(=O)Nc1ccc(S(=O)(=O)NNC(=O)c2cccc(Br)c2)cc1	none (no result: HPGD inh)
CCN1CCCc2cc(CN(CCN3CCOCC3)C(=O)Nc3ccc(C)c(C)c3)ccc21	ALDH1A1 block 28.2µM
CC(NS(=O)(=O)c1ccccc1)C(=O)NCc1ccco1 (stereo not given)	ALDH1A1 block 24µM, HPGD inh inconclusive
COc1ccc(NC(=O)[C@@H]2[C@@H]3C(=O)N(C4CCCCC4)C(=O)[C@@H]3C3c4ccccc4C=CN32)cc1 (stereo not given in full)	ALDH1A1 block 0.5µM
O=C(CCc1ccccc1)c1ccc2c(c1)OCCCO2	ALDH1A1 block inconclusive, HPGD inh inconclusive
Cc1cc(N2CCN(C)CC2)ccc1NC(=O)c1cccc(S(=O)(=O)N2CCc3ccccc3C2)c1	none (no result: LMNA splice mod, HPGD inh)
CC1CCc2c(cc(-c3ccccc3)n2-c2ccc(C(=O)NC(C)C)cc2)C1 (stereo not given)	none (no result: ALDH1A1 block, IMPase Li cell, KinaseGlo FLuc, HPGD inh)
CCN1CCN(C(=O)c2cc(-c3cccnc3)nc3ccc(Br)cc23)CC1	IMPase Li cell 13µM
N#C/C(=C/c1ccccc1[N+](=O)[O-])c1nnc2n1CCCCC2	ALDH1A1 block 22.4µM, HPGD inh 2.51µM
Cc1oc(-c2ccccc2)nc1CSc1nc2c(c(=O)[nH]1)CCC2	HPGD inh 4.5µM
COc1ccc(S(=O)(=O)N2CCC(c3ccncc3)CC2)cc1OC	none (no result: ALDH1A1 block, IMPase Li cell, KinaseGlo FLuc, HPGD inh)
CC1CCc2c(C(=O)N3CCN(S(=O)(=O)c4cccs4)CC3)csc2C1 (stereo not given)	ALDH1A1 block inconclusive
O=C1C(NS(=O)(=O)c2ccc(Cl)cc2)=C(N2CCCCC2)C(=O)c2ccccc21	ALDH1A1 block 8.9µM
Cc1oc(-c2ccc3ccccc3c2)nc1CN(C)C(C)c1ccncn1 (stereo not given)	ALDH1A1 block 15µM (no result: LMNA splice mod, HPGD inh)
COc1cc(/C=N/OCC(=O)NC23CC4CC(CC(C4)C2)C3)ccc1OCc1ccccc1	ALDH1A1 block 22µM, LMNA splice mod inconclusive (no result: IMPase Li cell, KinaseGlo FLuc, HPGD inh)
COc1cc(C2NC(C(=O)O)CS2)ccc1OCc1ccccc1C#N (stereo not given)	ALDH1A1 block 8.91µM
CC1Cc2ccccc2N1C(=O)CN1CCC(C(N)=O)CC1 (stereo not given)	ALDH1A1 block inconclusive, IMPase Li cell inconclusive (no result: LMNA splice mod, HPGD inh)
COc1ccc(CCNC(=O)CC2SC(=NCCC(C)C)NC2=O)cc1OC (stereo not given)	ALDH1A1 block inconclusive
COc1cc(NC(=O)C2=C(N3CCOCC3)/C(=C\c3ccc(N(C)C)cc3)CCC2)cc(OC)c1OC	ALDH1A1 block 18µM, LMNA splice mod inconclusive
COc1ccc(NC(=S)N(CCc2nc3cc(C)c(C)cc3[nH]2)Cc2cccnc2)cc1	ALDH1A1 block 13µM
O=C1C(SCCO)=C(SCCO)C(=O)c2ccccc21	ALDH1A1 block 18µM, LMNA splice mod inconclusive, HPGD inh 2.8µM!
CNc1ccc(Br)cc(C(=O)/C=C/c2cc(OC)ccc2OC)c1=O	ALDH1A1 block inconclusive, HPGD inh inconclusive
Cn1cc(CNC(=O)c2cc(-c3ccccc3)nc3ccc(Br)cc23)cn1	ALDH1A1 block inconclusive, IMPase Li cell 11µM
CCOC(=O)C1=C(C)Nc2ccccc2N=C1NC(=O)c1cccc(S(=O)(=O)N(C)C)c1	none
O=C(CCCOc1ccc(Cl)cc1Cl)NCCCO	none
CCOc1ccccc1N/C=C/C(=O)C(C)(C)C	none
COc1ccc(-n2c(SCCC#N)nnc2-c2cc(Cl)ccc2OC)cc1Cl	IMPase Li cell inconclusive, LMNA splice mod inconclusive, HPGD inh 20µM
CCCCNC(=S)Nc1ccccc1Cc1ccccc1	LMNA splice mod inconclusive (no result: HPGD inh)
Cn1cc(-c2nc3cncnc3n(CCN)c2=O)c2ccccc21	ALDH1A1 block inconclusive, LMNA splice mod inconclusive (no result: KinaseGlo FLuc, HPGD inh)
CC1Cc2ccccc2N1C(=O)CCNS(=O)(=O)c1ccc2c(c1)CCC(=O)N2 (stereo not given)	ALDH1A1 block 16µM
Cc1ccc2c(c1)c(N=NC(N)=O)c(O)n2C	none (no result: LMNA splice mod, HPGD inh)
Cc1nc2ccccc2c(=O)n1/N=C/c1c(O)ccc2ccccc12	LMNA splice mod inconclusive (no result: HPGD inh)
N#C/C(=C\c1ccccc1[N+](=O)[O-])c1nc(C2CC2)cs1	ALDH1A1 block 10µM
C(=N\Nc1nc(N2CCCC2)nc(N2CCCC2)n1)/c1ccncc1	LMNA splice mod inconclusive (no result: HPGD inh)
C[C@@H](C(=O)NCCc1c[nH]c2ccccc12)[C@H]1C[C@]1(C)[C@H](NC(=O)OCc1ccccc1)c1ccccc1	ALDH1A1 block 10µM, LMNA splice mod inconclusive
O=C(Oc1ccc2ccccc2c1Br)N1CCCCCC1	LMNA splice mod inconclusive, HPGD inh 32µM
c1cncc(CNc2cc(-c3ccoc3)ncn2)c1	ALDH1A1 block inconclusive (no result: KinaseGlo FLuc, HPGD inh)
COc1ccc(OCC(=O)Nc2cccc(C(=O)Nc3ccccc3C(=O)O)c2)cc1	ALDH1A1 block 20µM, HPGD inh inconclusive
Nn1cnn(Cc2ccccc2)c1=S	ALDH1A1 block 25µM, HPGD inh 20µM
CN1/C(=C/C=N/NC(=O)c2ccc([N+](=O)[O-])cc2)C(C)(C)c2ccccc21	none
COc1ccccc1-c1cn[nH]c(=S)n1	ALDH1A1 block 7.08µM, HPGD inh 22.4µM
CC1=C(C(=O)OCC2CCCO2)C(c2ccc(C)cc2)C2=C(CC(C)(C)CC2=O)N1 (stereo not given)	none (no result: LMNA splice mod, HPGD inh)
N#CC(=NCCO)C1=C(O)c2ccccc2C1=O	none (no result: LMNA splice mod)
CCCc1nn2c(=O)cc(COC(=O)C3CCCCC3)nc2s1	none (no result: ALDH1A1 block, IMPase Li cell, KinaseGlo FLuc, HPGD inh)
COc1ccc(OCCCC(=O)Nc2nc(-c3ccccn3)cs2)cc1	ALDH1A1 block 31.6µM (no result: HPGD inh)
O=c1c2ccccc2nc(N/N=C/c2c(O)ccc3ccccc23)n1O	ALDH1A1 block inconclusive, LMNA splice mod inconclusive, HPGD inh 22µM
Nn1cc(-c2ccccc2)nc1SCC(=O)Nc1ccc(S(N)(=O)=O)cc1	ALDH1A1 block inconclusive (no result: IMPase Li cell, KinaseGlo FLuc, HPGD inh)
